Experiments:
Assay in all cases: PBM binding z-score (relative to random genomic background probes); higher = stronger binding; sequences stand for … in GC…GCGATTGACAGCGTAGAATGAAGG
[1] = system: RARb homodimer (NR concentration 270 nM)
Summary of the method: (§1)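 Binding z-scores take random background probes as their reference. They come from custom Agilent 4×180K protein-binding microarrays incubated 1 h with ligand-free nuclear receptor dimers, with antibodies against each partner (one per run) detecting binding. Scanned fluorescence was regression-normalized.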

[2] = system: RARg:RXRa (NR concentration 270 nM, RXRa partner concentration 90 nM)
Summary of the method: as §1

[3] = system: RARg homodimer (NR concentration 270 nM)
Summary of the method: as §1

[4] = system: RXRa DBDmut IVT, anti-RXR (DBD mutation: RXRa K156A/R161A, NR concentration 90 nM)
Summary of the method: as §1

[5] = system: RXRa homodimer (NR concentration 180 nM)
Summary of the method: as §1

[6] = system: THRa:RXRa (NR concentration 90 nM, RXRa partner concentration 90 nM)
Summary of the method: as §1

[7] = system: THRa homodimer (NR concentration 90 nM)
Summary of the method: as §1

[8] = system: VDR homodimer (NR concentration 270 nM)
Summary of the method: as §1

Sequence	PBM binding z-score [1]	PBM binding z-score [2]	PBM binding z-score [3]	PBM binding z-score [4]	PBM binding z-score [5]	PBM binding z-score [6]	PBM binding z-score [7]	PBM binding z-score [8]
ACAGACAAGTGAGTGAAGGTAACTCAGCTGGACG	-0.464	-0.0696	0.0663	-0.283	-0.0064	-0.0405	-0.435	-0.445
CGAACTAGGTCATTCAGGACAGTGAATACATTGA	2.72	3.7	4.69	2.77	2.8	3.63	2.13	2.27
CCGACTGGGCCATAAGGTTACCATAAGCCAGCCC	1.25	0.915	0.48	-0.727	0.767	2	1.52	-0.224
CAAACTAGGTCACGAATGGTCAAAGTCGAATGAC	3.87	4.77	5.18	1.61	3.82	3.74	1.51	0.784
TCAGCTAGGTCAACGATGGTCAGCTAATCTGCTA	3.49	3.89	4.83	1.11	2.49	2.88	0.578	-0.3
GGAACGAGGGCAAGTTGTTAGCAGAGTTTGATGG	1.42	1.49	1.82	2.39	0.957	1.46	0.187	1.65
GCGACTGGGGCAAAGCAGGTTACCATCAGGTTGG	0.97	0.227	0.303	-0.245	0.557	2.72	-0.213	-0.458
TGAATGAGGTTAAAGATCAGTGAACGTGGCGTCG	0.903	2.48	1.37	1.33	3.74	2.58	0.429	0.435
TCTAGTTGGTCAATGGTCACACACTCGAAATGCG	1.54	1.02	1.31	1.16	0.996	0.262	0.437	0.178
GCTATTACTTGAAAGGGCAACCGAATGATTCTCG	2.01	1.27	1.27	0.581	0.965	0.521	-0.383	-0.15
ACTCGGAGGACAAAGGTCTGAGCTACGCCAGTGA	0.62	0.869	0.954	0.352	0.0538	0.538	-0.424	-0.296
CCTAGTTGGTCAGGATGTCACACACCGGATATGA	1.17	0.74	1.1	0.164	0.209	0.0669	0.525	0.443
GTACCAAGGTGAATAGGTTGTTGATGAGTAGGCG	0.824	1.07	0.763	0.247	0.717	1.55	0.782	0.391
TGAATGAGGTTAAAGCTCAGGGAACGTGGCGTCG	0.437	1.9	0.981	1.06	2.71	2.16	0.216	0.0356
CGTCAAAGCTCAAGGTAACGTAACAGAAAGCAGC	-0.207	0.00785	0.083	-0.317	0.0693	1.29	0.693	-0.4
GCTTACGGGTCAAAGTTTATAGCATGAATAGAAT	2.72	5.32	4.39	3.19	7.06	2.9	-0.354	2.25
ATCTCTAGGTAACCAAGTTCAGTAAATGCCGAAC	1.71	0.886	0.809	1.13	0.802	1.67	1.07	2.48
TCGAGTAGGTTAGGGGCAGTCAGAATGGCGTCGA	1.27	0.245	0.258	0.0348	0.203	0.742	0.229	0.0516
CAAACTAGGTCCCGAAAGGTCAAAGTCGAATGAC	4.87	5.77	5.09	1.4	6.66	4.1	1.43	2.66
ATATGTAGGTTAAGGGTCATTCAGGTTGGTTCGC	4.16	4.91	3.76	2.37	6.65	3.68	2.05	4.42
ATCTCTAGGCAAAAGTTCAGTGAATCCCGAGGAT	2.4	1.66	1.69	0.479	1.02	0.622	-0.181	0.923
CCTAGTTGGTCAATGTCACACACGCTATAGGTAC	1.52	1.07	1.59	1.04	0.701	0.639	0.635	0.802
ATCGAAAGGTCGTGAGGAGAGTATACAGAAAGGC	2.56	4.52	4.04	1.59	5.22	2.7	0.251	0.69
CGTCCAAGGTCAAAGGTGAGTGAAGAGATGACGG	4.48	6.91	6.63	3.77	8.39	4.4	2.28	2.92
TCTAGTAGGTTACCAATGGGGCATTCAGCTTTCT	0.934	1.47	0.705	1.13	0.88	0.163	-0.277	0.254
ATCTCTAGGTAAAGTTCAGTGACAGATCGATAGA	2.63	1.99	2.63	1.51	1.39	1.31	0.436	2.61
CTACCAAGGTGAACAAGGTCCTTGATTACTATTC	1.02	0.733	0.947	0.723	0.86	2.29	1.03	0.358
CCTACTGGGCCACGAATGGTCATTGATTCAGTGA	0.417	-0.0594	0.262	-0.448	-0.409	-0.231	-0.537	-0.38
